Laboratory results published in article PMC11006913.
Numbering of substitutions follows the chain as printed.

How the values were obtained:
Experiment in all cases: PBM; 200 nM protein, PBS
Settings in all cases: dsDNA, one strand shown
SIX6 [1] = molecular target: T1, SIX6 (Homo sapiens, UniProt O95475 114-200, L167I)
T1 sequence: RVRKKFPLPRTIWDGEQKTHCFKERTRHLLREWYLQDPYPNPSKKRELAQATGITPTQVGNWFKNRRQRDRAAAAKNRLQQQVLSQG

SIX6 [2] = molecular target: T2, SIX6 (Homo sapiens, UniProt O95475 114-200, L143V)
T2 sequence: T1 sequence with L30V, I54L

SIX6 [3] = molecular target: T3, SIX6 (Homo sapiens, UniProt O95475 114-200, H141N)
T3 sequence: T1 sequence with H28N, I54L

SIX6 [4] = molecular target: T4, SIX6 (Homo sapiens, UniProt O95475 114-200, T165P)
T4 sequence: T1 sequence with T52P, I54L

SIX6 [5] = molecular target: T5, SIX6 (Homo sapiens, UniProt O95475 114-200, L167M)
T5 sequence: T1 sequence with I54M

SIX6 [6] = molecular target: T6, SIX6 (Homo sapiens, UniProt O95475 114-200, L143M)
T6 sequence: T1 sequence with L30M, I54L

SIX6 [7] = molecular target: T7, SIX6 (Homo sapiens, UniProt O95475 114-200, L143I)
T7 sequence: T1 sequence with L30I, I54L

SIX6 [8] = molecular target: T8, SIX6 (Homo sapiens, UniProt O95475 114-200, T165G)
T8 sequence: T1 sequence with T52G, I54L

SIX6 [9] = molecular target: T9, SIX6 (Homo sapiens, UniProt O95475 114-200, T139Q)
T9 sequence: T1 sequence with T26Q, I54L

SIX6 [10] = molecular target: T10, SIX6 (Homo sapiens, UniProt O95475 114-200, T165A)
T10 sequence: T1 sequence with T52A, I54L

SIX6 [11] = molecular target: T11, SIX6 (Homo sapiens, UniProt O95475 114-200, L167V)
T11 sequence: T1 sequence with I54V

SIX6 [12] = molecular target: T12, SIX6 (Homo sapiens, UniProt O95475 114-200)
T12 sequence: T1 sequence with I54L

SIX6 [13] = molecular target: T13, SIX6 (Homo sapiens, UniProt O95475 114-200, T165I)
T13 sequence: T1 sequence with T52I, I54L

Sequence: GGCCGGAA
- binding signal (SIX6 [1]): 9.02 upbm affinity estimate (log intensity, higher = more binding, comparable within an allelic series)
- binding signal (SIX6 [2]): 8.91 upbm affinity estimate (log intensity, higher = more binding, comparable within an allelic series)
- binding signal (SIX6 [3]): 8.94 upbm affinity estimate (log intensity, higher = more binding, comparable within an allelic series)
- binding signal (SIX6 [4]): 9.01 upbm affinity estimate (log intensity, higher = more binding, comparable within an allelic series)
- binding signal (SIX6 [5]): 8.98 upbm affinity estimate (log intensity, higher = more binding, comparable within an allelic series)
- binding signal (SIX6 [6]): 9 upbm affinity estimate (log intensity, higher = more binding, comparable within an allelic series)
- binding signal (SIX6 [7]): 8.95 upbm affinity estimate (log intensity, higher = more binding, comparable within an allelic series)
- binding signal (SIX6 [8]): 8.98 upbm affinity estimate (log intensity, higher = more binding, comparable within an allelic series)
- binding signal (SIX6 [9]): 9.04 upbm affinity estimate (log intensity, higher = more binding, comparable within an allelic series)
- binding signal (SIX6 [10]): 8.94 upbm affinity estimate (log intensity, higher = more binding, comparable within an allelic series)
- binding signal (SIX6 [11]): 9.02 upbm affinity estimate (log intensity, higher = more binding, comparable within an allelic series)
- binding signal (SIX6 [12]): 8.92 upbm affinity estimate (log intensity, higher = more binding, comparable within an allelic series)
- binding signal (SIX6 [13]): 8.95 upbm affinity estimate (log intensity, higher = more binding, comparable within an allelic series)

Sequence: GGATATCA
- binding signal (SIX6 [1]): 11.4 upbm affinity estimate (log intensity, higher = more binding, comparable within an allelic series)
- binding signal (SIX6 [2]): 10.4 upbm affinity estimate (log intensity, higher = more binding, comparable within an allelic series)
- binding signal (SIX6 [3]): 11.4 upbm affinity estimate (log intensity, higher = more binding, comparable within an allelic series)
- binding signal (SIX6 [4]): 9.53 upbm affinity estimate (log intensity, higher = more binding, comparable within an allelic series)
- binding signal (SIX6 [5]): 10.9 upbm affinity estimate (log intensity, higher = more binding, comparable within an allelic series)
- binding signal (SIX6 [6]): 11.1 upbm affinity estimate (log intensity, higher = more binding, comparable within an allelic series)
- binding signal (SIX6 [7]): 10.4 upbm affinity estimate (log intensity, higher = more binding, comparable within an allelic series)
- binding signal (SIX6 [8]): 11.3 upbm affinity estimate (log intensity, higher = more binding, comparable within an allelic series)
- binding signal (SIX6 [9]): 11.2 upbm affinity estimate (log intensity, higher = more binding, comparable within an allelic series)
- binding signal (SIX6 [10]): 11.3 upbm affinity estimate (log intensity, higher = more binding, comparable within an allelic series)
- binding signal (SIX6 [11]): 11.2 upbm affinity estimate (log intensity, higher = more binding, comparable within an allelic series)
- binding signal (SIX6 [12]): 11.2 upbm affinity estimate (log intensity, higher = more binding, comparable within an allelic series)
- binding signal (SIX6 [13]): 11.2 upbm affinity estimate (log intensity, higher = more binding, comparable within an allelic series)

Sequence: GATATCTA
- binding signal (SIX6 [1]): 11.1 upbm affinity estimate (log intensity, higher = more binding, comparable within an allelic series)
- binding signal (SIX6 [2]): 10.4 upbm affinity estimate (log intensity, higher = more binding, comparable within an allelic series)
- binding signal (SIX6 [3]): 11.1 upbm affinity estimate (log intensity, higher = more binding, comparable within an allelic series)
- binding signal (SIX6 [4]): 9.98 upbm affinity estimate (log intensity, higher = more binding, comparable within an allelic series)
- binding signal (SIX6 [5]): 10.8 upbm affinity estimate (log intensity, higher = more binding, comparable within an allelic series)
- binding signal (SIX6 [6]): 10.9 upbm affinity estimate (log intensity, higher = more binding, comparable within an allelic series)
- binding signal (SIX6 [7]): 10.3 upbm affinity estimate (log intensity, higher = more binding, comparable within an allelic series)
- binding signal (SIX6 [8]): 11.1 upbm affinity estimate (log intensity, higher = more binding, comparable within an allelic series)
- binding signal (SIX6 [9]): 11 upbm affinity estimate (log intensity, higher = more binding, comparable within an allelic series)
- binding signal (SIX6 [10]): 11 upbm affinity estimate (log intensity, higher = more binding, comparable within an allelic series)
- binding signal (SIX6 [11]): 10.9 upbm affinity estimate (log intensity, higher = more binding, comparable within an allelic series)
- binding signal (SIX6 [12]): 10.9 upbm affinity estimate (log intensity, higher = more binding, comparable within an allelic series)
- binding signal (SIX6 [13]): 10.9 upbm affinity estimate (log intensity, higher = more binding, comparable within an allelic series)

Sequence: GCAAAGCC
- binding signal (SIX6 [1]): 8.97 upbm affinity estimate (log intensity, higher = more binding, comparable within an allelic series)
- binding signal (SIX6 [2]): 8.93 upbm affinity estimate (log intensity, higher = more binding, comparable within an allelic series)
- binding signal (SIX6 [3]): 8.96 upbm affinity estimate (log intensity, higher = more binding, comparable within an allelic series)
- binding signal (SIX6 [4]): 9 upbm affinity estimate (log intensity, higher = more binding, comparable within an allelic series)
- binding signal (SIX6 [5]): 9.02 upbm affinity estimate (log intensity, higher = more binding, comparable within an allelic series)
- binding signal (SIX6 [6]): 8.9 upbm affinity estimate (log intensity, higher = more binding, comparable within an allelic series)
- binding signal (SIX6 [7]): 8.91 upbm affinity estimate (log intensity, higher = more binding, comparable within an allelic series)
- binding signal (SIX6 [8]): 8.9 upbm affinity estimate (log intensity, higher = more binding, comparable within an allelic series)
- binding signal (SIX6 [9]): 9 upbm affinity estimate (log intensity, higher = more binding, comparable within an allelic series)
- binding signal (SIX6 [10]): 8.93 upbm affinity estimate (log intensity, higher = more binding, comparable within an allelic series)
- binding signal (SIX6 [11]): 8.94 upbm affinity estimate (log intensity, higher = more binding, comparable within an allelic series)
- binding signal (SIX6 [12]): 8.98 upbm affinity estimate (log intensity, higher = more binding, comparable within an allelic series)
- binding signal (SIX6 [13]): 8.92 upbm affinity estimate (log intensity, higher = more binding, comparable within an allelic series)

Sequence: AGATATCA
- binding signal (SIX6 [1]): 11.4 upbm affinity estimate (log intensity, higher = more binding, comparable within an allelic series)
- binding signal (SIX6 [2]): 10.5 upbm affinity estimate (log intensity, higher = more binding, comparable within an allelic series)
- binding signal (SIX6 [3]): 11.4 upbm affinity estimate (log intensity, higher = more binding, comparable within an allelic series)
- binding signal (SIX6 [4]): 10.1 upbm affinity estimate (log intensity, higher = more binding, comparable within an allelic series)
- binding signal (SIX6 [5]): 10.8 upbm affinity estimate (log intensity, higher = more binding, comparable within an allelic series)
- binding signal (SIX6 [6]): 11 upbm affinity estimate (log intensity, higher = more binding, comparable within an allelic series)
- binding signal (SIX6 [7]): 10.4 upbm affinity estimate (log intensity, higher = more binding, comparable within an allelic series)
- binding signal (SIX6 [8]): 11.2 upbm affinity estimate (log intensity, higher = more binding, comparable within an allelic series)
- binding signal (SIX6 [9]): 11.1 upbm affinity estimate (log intensity, higher = more binding, comparable within an allelic series)
- binding signal (SIX6 [10]): 11.2 upbm affinity estimate (log intensity, higher = more binding, comparable within an allelic series)
- binding signal (SIX6 [11]): 11.2 upbm affinity estimate (log intensity, higher = more binding, comparable within an allelic series)
- binding signal (SIX6 [12]): 11 upbm affinity estimate (log intensity, higher = more binding, comparable within an allelic series)
- binding signal (SIX6 [13]): 11.1 upbm affinity estimate (log intensity, higher = more binding, comparable within an allelic series)
